Screens: PubChem BioAssay, National Center for Advancing Translational Sciences (NCATS)
G9a block = qHTS Assay for Inhibitors of Histone Lysine Methyltransferase G9a; 350,000 tested, 8.8% active; G9a H3K9 monomethylation, AlphaScreen, 2 h; Potency, µM (top dose mostly 102 µM), inactives show top-dose activity, negative = inhibition, most hits filed as inhibitors; further: on the % scale 0 is the no-effect control and ±100 the full control effect; nearly all actives have a fitted effect of over 75% in size
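Signal arises when biotinylated H3K9 peptide, once monomethylated, bridges streptavidin donor and antibody-captured acceptor beads. Enzyme at 20 nM was preincubated 15 min with test compounds; peptide 500 nM and SAM 20 uM then reacted for 2 h.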
ALOX12 inh = Primary qHTS assay for inhibitors of human arachidonate 12S-lipoxygenase (ALOX12): Round 2 | Potency, µM (highest dose often 108 µM), inactives show at the top dose activity change, negative = inhibition, usual class: inhibitors | purified 12hLO, xylenol orange hydroperoxide absorbance | 580,000 tested, 1.1% active; further: on the % scale 0 is the no-effect control and ±100 the full control effect
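Purified human 12hLO at 150 nM in 25 mM Hepes, 0.01% Triton X-100, pH 7.0, preincubated 15 min at room temperature with compound. Reaction started with 40 uM arachidonic acid, 30 min at room temperature. Hydroperoxide measured by Fe-xylenol orange, 573/405 nm absorbance ratio.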
GRP78 ERSR act = qHTS for Inducers of the Endoplasmic Reticulum Stress Response (ERSR) in Human Glioma: qHTS. 420,000 tested, 0.02% active. Potency, µM, for inactives: top-dose activation, most hits filed as activators. U87-MG GRP78 promoter luciferase reporter, 16 h. AID 602332, 2012; further: series mostly up to about 76 µM; % of control where 0% means no effect; nearly all actives have a fitted effect of over 35% in size
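Stably transfected U87-MG glioma cells carrying a GRP78-based luciferase sensor; 16 h compound incubation. Luminescence end-point read 10 min after Bright-Glo addition at room temperature.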
VDR inh = Inhibitors of the vitamin D receptor (VDR): qHTS | AID 504847, 2011 | Vitamin D3 receptor (Homo sapiens), P11473 | Potency, µM, for the others: max response, negative = inhibition, actives largely listed as inhibitors | 400,000 tested, 0.93% active | VDR-SRC2-3 peptide fluorescence polarization, 2 h; further: on the % scale 0 is the no-effect control and ±100 the full control effect
Target sequence (P11473 whole entry, looked up): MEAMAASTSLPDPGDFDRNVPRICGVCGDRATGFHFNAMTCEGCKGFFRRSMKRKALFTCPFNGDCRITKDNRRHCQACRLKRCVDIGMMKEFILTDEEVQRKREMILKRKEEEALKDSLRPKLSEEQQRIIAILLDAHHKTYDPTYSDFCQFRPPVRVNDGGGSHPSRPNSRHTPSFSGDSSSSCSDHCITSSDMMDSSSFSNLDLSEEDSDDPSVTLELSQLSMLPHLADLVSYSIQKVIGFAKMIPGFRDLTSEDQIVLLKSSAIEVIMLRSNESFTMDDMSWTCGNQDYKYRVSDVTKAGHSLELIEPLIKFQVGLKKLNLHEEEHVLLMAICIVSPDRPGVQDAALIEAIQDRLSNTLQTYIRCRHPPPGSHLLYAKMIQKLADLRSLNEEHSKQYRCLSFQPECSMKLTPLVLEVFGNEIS
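Fluorescence polarization assay of small-molecule disruption of VDR binding to coregulator peptide SRC2-3. Compounds and controls pin-transferred, then read after 2 h incubation at ambient room temperature.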
Sfp PPTase inh = qHTS Assay for Inhibitors of Bacillus subtilis Sfp phosphopantetheinyl transferase (PPTase); Potency, µM, for the others: largest response in the series, negative = inhibition, actives largely listed as inhibitors; 4'-phosphopantetheinyl transferase ffp (Bacillus subtilis), Q9F4F7; Biochemical Sfp PPTase activity, qHTS; AID 1490, 2009; 310,000 tested, 3.5% active;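 further: the enzyme is Sfp with the accession as filed and its product quenches rhodamine fluorescence; 0% = enzyme reaction without inhibitor and -100% = no enzyme wells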
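Fluorescence-quenching assay with 15 nM Sfp, 5 uM rhodamine-CoA and 12.5 uM BHQ-2-labelled ybbR peptide in pH 7.6 Hepes/MgCl2 buffer. Enzyme was pre-incubated with compound for 15 min at room temperature. Rate was taken from the 30-min fluorescence change (525/598 nm).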
Active calls of the source: *; ? = inconclusive; nt = no result shown; ! = not confirmed by another sample; [ ] = remark or other dose. Many of the other results were omitted from the sample, so hits are more common in it than they were. The call rests on the fitted dose curve; in most records, active means well fitted curve in the direction sought with a large enough effect; inconclusive means small, poorly fitted or top-dose-only effect, or another doubt; inactive means no such curve, though single readings can be large; an effect the other way counts as inactive or inconclusive. Potency means the concentration at half of the fitted maximal effect.

SMILES | G9a block | ALOX12 inh | GRP78 ERSR act | VDR inh | Sfp PPTase inh
O=c1cc(-c2ccccc2Cl)oc2ccc([N+](=O)[O-])c(O)c12 | 50µM*! | -1% | -5% | -9% | 22%
CN(C)S(=O)(=O)c1cc(NC(=O)c2cc(=O)c3ccccc3o2)ccc1Cl | ? | -5% | 2% | 3% | 32µM*
CC(=O)Nc1ccc(Sc2ccccc2C(=O)O)cn1 | ? | 2µM* | -7% | 4% | ?
Cc1cnc(=O)[nH]c1SCc1ccc([N+](=O)[O-])cc1 | 63µM* | -8% | -4% | -21% | 1%
CCN(CC)S(=O)(=O)c1cccc(NC(=O)COC(=O)/C=C/c2ccco2)c1 | 16µM* | ? | -3% | -12% | 28µM*
O=[N+]([O-])c1cc2c(cc1CN1CCN(c3ccc(F)cc3)CC1)OCO2 | 45µM* | -63% | -6% | -20% | -10%
Cc1ccc(S(=O)(=O)c2nc(C)oc2N2CCOCC2)cc1 | nt | -34% | -2% | -17% | 11%
C=CCc1ccc(OCC(O)CN2CCN(c3ccccc3OC)CC2)c(OC)c1 (stereo not given) | -22%[2.33 µM] | ? | 0% | 30% | -8%
Cc1cc(C)c(OCCCCN(C)Cc2ccccc2)c(C)c1 | 1.3µM* | ? | -3% | 9% | ?
CN1CCN(C(=O)c2cn(C)c3ccccc23)C(c2ccccc2)C1 (stereo not given) | nt | 37% | nt | nt | nt
COC(=O)C1CCN(C(=O)Cn2nc(-c3cccs3)c3ccccc3c2=O)CC1 | nt | 37% | nt | nt | nt
O=C(OCC(=O)N1N=C(c2ccc(Cl)cc2)CC1c1ccco1)c1ccccc1O (stereo not given) | 18µM* | 29% | -3% | -7% | ?
COc1cccc(CN(C(=O)c2sc3cc(C)ccc3c2Cl)C2CCS(=O)(=O)C2)c1 (stereo not given) | nt | -1% | nt | nt | nt
COc1cc(CN2CCN(C(=O)c3cccc4ccccc34)CC2)cc(OC)c1O | 6.3µM* | ? | 1% | -23% | -29%
Cc1ccc2oc(=O)c3cc(C(=O)NCCN4CCc5ccccc5C4)sc3c2c1 | 50µM* | 13%[57.4 µM] | 0% | -8% | -19%
Cc1nc(-c2ccc(O)c(O)c2)cs1 | 1.4µM* | 7.1µM* | 0% | -10% | 56µM*
C=CC(O)CCCCC (stereo not given) | nt | 13%[176 µM] | nt | nt | nt
CCCCCCCOc1ccc(/C=C/c2ccc(CCCCCCC)cn2)cc1 | nt | 43% | nt | nt | nt
COc1ccc(C=C2c3ccccc3C(=O)c3ccccc32)c(OC)c1 | 28µM* | ? | nt | nt | -5%
Nn1c(SCC(=O)NCCCc2ccccc2)nnc1-c1cccnc1 | 50µM* | 1% | 0% | 5% | -1%
NN1C(=O)/C(=C\c2ccco2)SC1=S | 25µM* | ? | -4% | 22% | 3.2µM*
CN(C)CCNC(=O)c1ccc2c(=O)n(Cc3ccc(Cl)cc3)c(=S)[nH]c2c1 | ? | ? | -5% | -13% | ?
COc1ccc(C(NC(=O)C(C)C)c2ccc3cccnc3c2O)cc1 (stereo not given) | nt | 6% | -1% | -8% | 8%
Cc1c(Cl)cccc1NC(=S)N(CCCN1CCOCC1)Cc1cccs1 | 17% | -13% | -3% | -10% | -8%
C[C@@]12CCC=C[C@H]1[C@H](c1ccccc1Br)N(Cc1ccccc1)C2=O | 23%[59 µM] | ? | -3% | 50µM*! | -16%
SMILES | G9a block | ALOX12 inh | GRP78 ERSR act | VDR inh | Sfp PPTase inh
CC(C)(C)C(=O)Nc1ccc2c(c1)-c1cc(NC(=O)C(C)(C)C)ccc1C2 | -3% | 22% | -2% | 3% | 17%
COCCSc1ccccc1C(=O)Nc1nncs1 | 25µM* | ? | -1% | 7% | -5%
COc1ccc(C)cc1NC(=O)C(=O)c1c[nH]c2ccccc12 | nt | -22% | nt | nt | nt
COC(=O)c1cc(Br)c(=O)n(CCN2CCCC2)c1 | 50µM* | 0% | -2% | 6% | -7%
CCNCc1ccc(C)o1 | nt | 4% | nt | nt | nt
Cc1ccc(S(=O)(=O)Nc2ccc(N3CCOCC3)cc2)cc1 | 79µM* | 13% | -3% | 3% | -2%
Cc1ccc(S(=O)(=O)c2c(N)n(Cc3ccco3)c3nc4ccccc4nc23)cc1C | ? | -4% | -3% | 7% | 35µM*
CCCCCCOc1ccc(/C=C(/C#N)c2ccccn2)cc1 | nt | -9% | nt | nt | nt
CC(Sc1nc(NC2CC2)c2ccccc2n1)C(=O)N1CCCC1 (stereo not given) | nt | -4% | nt | nt | nt
NC(=O)c1ccccc1N=Cc1ccccc1O | nt | 31% | nt | nt | nt
NC(=O)C1CCN(C(=O)/C=C/c2ccco2)CC1 | 8.9µM* | 1% | -4% | -9% | ?
COc1ccc(-c2csc(Nc3ccc(S(=O)(=O)Nc4cc(OC)nc(OC)n4)cc3)n2)cc1 | -12%[59 µM] | ? | -4% | -1% | ?
CCn1cc(C(=O)NCc2ccccn2)c(=O)c2cc(F)c(N3CCN(C)CC3)cc21 | 0.45µM* | 25% | -7% | 9% | 20%
CCOC(=O)c1c(C)[nH]c(C(=O)C(C)N(C)Cc2ccc(OC)c(F)c2)c1C (stereo not given) | nt | 2% | nt | nt | nt
Cc1ccc(-n2ncc3c(NC4CCCC4)ncnc32)cc1Cl | nt | 13% | nt | nt | nt
Cc1cc(C(=O)Nc2ccc(Br)cc2)cs1 | 79µM* | 7% | 3% | -3% | 12%
COc1cc(-c2nc3ccc4ccccc4c3c3c2CCC3)cc(OC)c1O | 79µM* | -26% | -3% | -15% | -14%
CCN(CC)CCn1c(=S)[nH]c2ccc(Cl)cc2c1=O | 32µM* | 4% | -4% | 19% | -8%
O=C(C=Cc1ccco1)N1CCOCC1 | nt | -3% | 0% | -4% | nt
Cc1ccc(S(=O)(=O)[C@H]2CS(=O)(=O)C[C@@H]2N2CCN(c3ncccn3)CC2)cc1 | nt | -10% | nt | nt | nt
O=C(NCCc1ccco1)c1nnc(C(=O)Nc2cccc(Cl)c2)s1 | nt | -23% | nt | nt | nt
